Data reported in PubChem BioAssay (NCATS).
Records with an inconclusive call do not appear. Active and inactive are the calls of the source. Unless noted, calls follow the shape of the dose curve; as a rule, active = well fitted curve in the direction sought with a large enough effect; inconclusive = small, poorly fitted or top-dose-only effect, or another doubt; inactive = no such curve, though single readings can be large; an effect the other way counts as inactive or inconclusive.

Columns and labels:
[1] = target: Lysosomal acid glucosylceramidase (Homo sapiens) (UniProt P04062); experiment: Glucocerebrosidase-p2 (AID 348; in the data active = potency below about 10 µM; also: potency is read from the fitted curve at half-maximal effect); settings: purified GBA, blue fluorogenic substrate, 40 min
Lysosomal acid glucosylceramidase (Homo sapiens), sequence (P04062 whole entry, looked up): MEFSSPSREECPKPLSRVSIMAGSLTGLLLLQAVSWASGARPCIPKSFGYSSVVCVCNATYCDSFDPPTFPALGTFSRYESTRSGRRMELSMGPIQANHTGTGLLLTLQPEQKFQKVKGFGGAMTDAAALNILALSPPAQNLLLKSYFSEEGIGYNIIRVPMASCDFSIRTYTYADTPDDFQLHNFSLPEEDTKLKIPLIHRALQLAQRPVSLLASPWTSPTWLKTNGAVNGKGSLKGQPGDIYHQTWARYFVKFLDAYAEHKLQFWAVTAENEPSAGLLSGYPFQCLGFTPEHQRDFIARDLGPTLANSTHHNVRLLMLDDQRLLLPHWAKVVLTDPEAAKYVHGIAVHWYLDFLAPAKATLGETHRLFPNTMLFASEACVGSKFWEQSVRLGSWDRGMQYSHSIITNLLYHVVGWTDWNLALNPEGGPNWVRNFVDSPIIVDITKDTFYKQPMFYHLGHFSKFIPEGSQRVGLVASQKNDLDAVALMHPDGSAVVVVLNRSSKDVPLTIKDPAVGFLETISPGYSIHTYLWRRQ
Procedure, shortened: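 Compounds titrated from 0.6 nM upwards against 0.2 nM enzyme in pH 5.9 citric acid/KH2PO4, taurocholate, tween-20; blue fluorogenic substrate 80 uM, 40 min room temperature, stopped and read Ex 365/Em 440 for AC50.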

[2] = AP1 Signaling Pathway (AID 357; active = well fitted curve in either direction with a large enough effect, not every such curve was filed as active;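 also: ME-180 reporter cells stimulated with EGF at its EC50 level; % is scaled to controls: 0 for no effect and ±100 for the full control effect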); settings: ME-180 AP-1-bla reporter, EGF-induced, beta-lactamase ratio, 5 h; at 7.69 µM (top of the series) unless noted
Procedure, shortened: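 Read-out was the 460nm/530nm emission ratio (excitation 405nm) after CCF4 loading for 2.5 hours at room temperature. Cells carried an AP-1-driven beta-lactamase reporter, were stimulated with EC50 EGF plus compound for 5 hours, and AC50 values came from titrations.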

[3] = target: Cytochrome P450 1A2 (Homo sapiens) (UniProt P05177); experiment: p450-cyp1a2 (AID 410; calls by dose curve; also: potency is read from the fitted curve at half-maximal effect); settings: recombinant CYP1A2, luciferin-ME demethylation, luminescence; series mostly up to 57 µM
Cytochrome P450 1A2 (Homo sapiens), sequence (P05177 whole entry, looked up): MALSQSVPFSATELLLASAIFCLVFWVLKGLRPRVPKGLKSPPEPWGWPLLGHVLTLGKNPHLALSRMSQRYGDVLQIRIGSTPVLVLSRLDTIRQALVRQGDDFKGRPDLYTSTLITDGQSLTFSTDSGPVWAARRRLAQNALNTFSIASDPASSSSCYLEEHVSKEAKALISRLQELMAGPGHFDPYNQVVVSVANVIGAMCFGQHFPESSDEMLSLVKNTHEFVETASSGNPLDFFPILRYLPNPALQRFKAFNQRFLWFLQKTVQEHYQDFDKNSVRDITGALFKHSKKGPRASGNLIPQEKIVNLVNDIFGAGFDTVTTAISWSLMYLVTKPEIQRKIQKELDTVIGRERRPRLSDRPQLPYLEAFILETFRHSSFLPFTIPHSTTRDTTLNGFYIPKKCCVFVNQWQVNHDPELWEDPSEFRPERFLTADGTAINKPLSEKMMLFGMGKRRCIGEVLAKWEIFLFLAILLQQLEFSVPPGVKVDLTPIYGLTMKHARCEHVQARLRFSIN
Procedure, shortened: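 20nM CYP1A2 with 100uM Luciferin-ME (at Km) in 100mM KPO4; compound preincubated 10 min, NADPH regeneration added, 60 min at room temperature. Luciferin quantified by luminescence after detection reagent; normalized to 57 uM furafylline.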

[4] = target: Glucocorticoid receptor (Homo sapiens) (UniProt P04150); experiment: GR-GFP Redistribution (AID 450;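 active = compounds whose dose series gives a full or clear partial fitted curve of increased nuclear translocation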; also: potency is read from the fitted curve at half-maximal effect); settings: U2OS GR-GFP nuclear translocation, laser cytometry, 2 h
Glucocorticoid receptor (Homo sapiens), sequence (P04150 whole entry, looked up, the tested form may be a part): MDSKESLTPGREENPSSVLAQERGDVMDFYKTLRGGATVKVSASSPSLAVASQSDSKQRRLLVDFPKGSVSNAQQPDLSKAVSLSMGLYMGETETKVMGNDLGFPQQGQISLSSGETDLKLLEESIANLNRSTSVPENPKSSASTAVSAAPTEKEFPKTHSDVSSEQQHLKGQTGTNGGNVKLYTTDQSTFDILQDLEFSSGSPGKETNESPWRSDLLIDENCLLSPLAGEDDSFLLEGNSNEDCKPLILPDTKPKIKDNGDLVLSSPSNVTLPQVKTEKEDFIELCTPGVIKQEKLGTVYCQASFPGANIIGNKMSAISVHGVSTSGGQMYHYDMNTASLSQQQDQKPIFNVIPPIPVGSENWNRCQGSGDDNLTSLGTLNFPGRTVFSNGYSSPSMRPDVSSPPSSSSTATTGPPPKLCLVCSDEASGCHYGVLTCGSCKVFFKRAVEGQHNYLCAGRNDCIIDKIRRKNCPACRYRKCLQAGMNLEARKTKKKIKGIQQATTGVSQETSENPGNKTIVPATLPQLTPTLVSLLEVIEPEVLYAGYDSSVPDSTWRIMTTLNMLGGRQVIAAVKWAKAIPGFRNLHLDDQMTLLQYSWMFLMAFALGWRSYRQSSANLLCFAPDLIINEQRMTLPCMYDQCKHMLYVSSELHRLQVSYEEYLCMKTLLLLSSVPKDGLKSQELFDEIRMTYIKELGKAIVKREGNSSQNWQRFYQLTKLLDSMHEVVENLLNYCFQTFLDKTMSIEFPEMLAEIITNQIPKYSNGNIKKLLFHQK

[5] = target: Glucocorticoid receptor (Homo sapiens) (UniProt P04150); experiment: GR-EFC Redistribution (AID 451; calls by dose curve; also: potency is read from the fitted curve at half-maximal effect); settings: CHO-K1 GR-EFC translocation, beta-gal luminescence, 2 h
Procedure, shortened: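 CHO-K1 cells stably expressing nuclear-localized β-gal enzyme acceptor and GR fused C-terminally to the enzyme donor fragment; ligand-driven nuclear translocation restores β-gal by complementation. Compounds titrated up to 46 uM final, 2 h at 37 °C; luminescence read.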

[6] = target: Mitogen-activated protein kinase 10 (Mus musculus) (UniProt Q61831); experiment: JNK3 AlphaScreen Assay (AID 530; active = well fitted curve in either direction with a large enough effect, not every such curve was filed as active;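 also: kinase came from lysate of stimulated human HepG2 cells; signal reports phosphorylation of biotinylated GST-cJun 1-79 at Ser73 with 10 µM ATP; % is scaled to controls: 0 for no effect and ±100 for the full control effect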); settings: JNK3 lysate, c-Jun phosphorylation; series mostly up to 57.1 µM
Procedure, shortened: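 Inhibitors reduce antibody binding to phosphorylated biotin-cJun, lowering AlphaScreen luminescence. Lysates from HepG2 cells pre-activated by IL-1beta plus TNF-alpha supplied JNK3; compounds were titrated.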

[7] = target: Cytochrome P450 3A4 (Homo sapiens) (UniProt P08684); experiment: qHTS Assay for Activators of Cytochrome P450 3A4 (AID 885); settings: recombinant CYP3A4, Luciferin-PPXE luminescence, 60 min; series mostly up to 57.1 µM; also: nearly all actives have a fitted effect of over 65% in size
Cytochrome P450 3A4 (Homo sapiens), sequence (P08684 whole entry, looked up): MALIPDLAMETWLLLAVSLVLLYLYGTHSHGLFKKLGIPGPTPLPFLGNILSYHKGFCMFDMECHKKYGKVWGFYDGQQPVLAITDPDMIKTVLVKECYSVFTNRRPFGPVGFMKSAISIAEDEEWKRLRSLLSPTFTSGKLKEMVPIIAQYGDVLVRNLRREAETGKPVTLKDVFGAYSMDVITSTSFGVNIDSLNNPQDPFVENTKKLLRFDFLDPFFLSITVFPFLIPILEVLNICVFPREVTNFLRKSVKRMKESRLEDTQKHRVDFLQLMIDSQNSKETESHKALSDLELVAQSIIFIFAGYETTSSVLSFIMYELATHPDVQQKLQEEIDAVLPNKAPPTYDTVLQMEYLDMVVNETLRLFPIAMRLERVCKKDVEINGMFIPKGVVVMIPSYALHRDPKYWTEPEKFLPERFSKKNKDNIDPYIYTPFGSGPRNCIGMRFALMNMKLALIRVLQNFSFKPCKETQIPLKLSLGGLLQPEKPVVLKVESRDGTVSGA
Procedure, shortened: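 Quantitative HTS format: compounds preincubated with 20nM human CYP3A4 and Luciferin-PPXE substrate at KM, reaction started by NADPH regeneration, stopped after 60 min, luciferase luminescence read 20 min later.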

[8] = target: Cytochrome P450 2C19 (Homo sapiens) (UniProt P33261); experiment: qHTS Assay for Inhibitors and Substrates of Cytochrome P450 2C19 (AID 899); settings: recombinant CYP2C19, luciferin-H EGE luminescence; series mostly up to 57.1 µM; also: potency is read from the fitted curve at half-maximal effect; nearly all actives have a fitted effect of over 60% in size
Cytochrome P450 2C19 (Homo sapiens), sequence (P33261 whole entry, looked up): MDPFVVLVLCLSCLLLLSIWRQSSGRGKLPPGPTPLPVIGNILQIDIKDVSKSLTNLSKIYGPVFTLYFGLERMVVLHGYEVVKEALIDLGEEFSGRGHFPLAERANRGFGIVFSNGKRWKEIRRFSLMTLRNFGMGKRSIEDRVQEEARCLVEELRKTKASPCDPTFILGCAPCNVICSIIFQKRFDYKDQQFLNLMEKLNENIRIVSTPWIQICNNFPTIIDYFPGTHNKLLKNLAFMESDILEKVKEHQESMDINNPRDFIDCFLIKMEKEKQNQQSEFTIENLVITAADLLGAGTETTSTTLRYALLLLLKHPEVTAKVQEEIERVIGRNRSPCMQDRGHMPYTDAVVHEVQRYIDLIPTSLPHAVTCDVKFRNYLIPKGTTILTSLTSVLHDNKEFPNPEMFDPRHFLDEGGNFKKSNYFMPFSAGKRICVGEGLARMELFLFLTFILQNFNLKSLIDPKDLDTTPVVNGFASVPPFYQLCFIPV
Procedure, shortened: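 Human CYP2C19 (5nM) with Luciferin-H EGE at 10uM (its KM) in 50mM KPO4 was preincubated with compound for 10 min at 37C. NADPH regeneration started a 60 min 37C reaction. Luciferin was read by luminescence, normalized to 57uM ketoconazole.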

[9] = target: Dual specificity protein kinase CLK4 (Homo sapiens) (UniProt Q9HAZ1); experiment: qHTS Assay for Inhibitors of CDC-like Kinase 4 (Kinase-Glo Assay) (AID 1770); settings: recombinant Clk4, Kinase-Glo ATP depletion luminescence; series mostly up to 66.7 µM; also: nearly all actives have a fitted effect of over 65% in size; also: potency is read from the fitted curve at half-maximal effect
Dual specificity protein kinase CLK4 (Homo sapiens), sequence (Q9HAZ1 whole entry, looked up): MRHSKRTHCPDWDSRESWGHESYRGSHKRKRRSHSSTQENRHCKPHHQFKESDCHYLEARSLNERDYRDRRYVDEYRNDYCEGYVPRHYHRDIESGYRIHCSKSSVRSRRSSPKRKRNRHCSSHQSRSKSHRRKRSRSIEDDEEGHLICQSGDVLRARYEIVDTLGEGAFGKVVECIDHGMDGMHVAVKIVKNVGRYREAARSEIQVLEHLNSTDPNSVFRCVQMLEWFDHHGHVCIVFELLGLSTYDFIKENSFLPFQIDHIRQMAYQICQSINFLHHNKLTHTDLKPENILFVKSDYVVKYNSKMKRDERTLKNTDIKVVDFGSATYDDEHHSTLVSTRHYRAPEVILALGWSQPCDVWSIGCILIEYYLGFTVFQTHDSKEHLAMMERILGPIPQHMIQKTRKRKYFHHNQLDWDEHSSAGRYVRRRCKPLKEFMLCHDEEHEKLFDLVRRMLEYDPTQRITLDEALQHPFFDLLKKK
Procedure, shortened: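 Readout: Kinase-Glo luminescence from ATP left after a 4.5 h room-temperature reaction of 25 nM Clk4 with 100 uM RS peptide and 1 uM ATP (final). Buffer: 25 mM Tris pH 7.5, 10 mM MgCl2.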

[10] = target: Dual specificity protein kinase CLK4 (Homo sapiens) (UniProt Q9HAZ1); experiment: qHTS Assay for Inhibitors of CDC-like Kinase 4 (ADP-Glo Assay) (AID 1771); settings: recombinant CLK4, ADP-Glo luminescence; series mostly up to 80 µM; also: nearly all actives have a fitted effect of over 70% in size; also: potency is read from the fitted curve at half-maximal effect
Procedure, shortened: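 25 nM Clk4 with 100 uM RS repeat peptide and 1 uM ATP (final) in buffer with 2 mM MgCl2, 0.5 mM EGTA, 2.5 mM DTT, 0.01% Triton X-100; 1 h at room temperature; ADP-Glo luminescence for ADP formed.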

[11] = target: Dual specificity protein kinase CLK4 (Homo sapiens) (UniProt Q9HAZ1); experiment: qHTS Assay for Inhibitors of CDC-like Kinase 4 (ADP-FP Assay) (AID 1795); settings: Transcreener ADP fluorescence polarization; series mostly up to 50 µM; also: nearly all actives have a fitted effect of over 60% in size; also: potency is read from the fitted curve at half-maximal effect
Procedure, shortened: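 FP readout: Orange Transcreener ADP2 tracer (4 nM) plus ADP antibody, read after 30 min at room temperature. Kinase step: 6.25 nM Clk4, 100 uM RS peptide, 1 uM ATP, pH 7.5, 1 h.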

[12] = Primary qHTS for small molecule stabilizers of the endoplasmic reticulum resident proteome: Secreted ER Calcium Modulated Protein (SERCaMP) assay (AID 1508630); settings: SH-SY5Y GLuc-SERCaMP (Gaussia luciferase released on ER calcium loss) secretion, thapsigargin, luminescence; series mostly up to 38.4 µM; also: % is scaled to controls: 0 for no effect and ±100 for the full control effect
Procedure, shortened: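 GLuc-SERCaMP-expressing SH-SY5Y cells, pretreated 16 h with compound, are challenged with thapsigargin to empty ER calcium stores; after 4 h, coelenterazine is added directly to the medium and luminescence is imaged.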

[13] = NFAT Signaling Pathway (AID 444; active = well fitted curve in either direction with a large enough effect, not every such curve was filed as active;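 also: carbachol stimulus at about its EC50 of 1 µM final; % is scaled to controls: 0 for no effect and ±100 for the full control effect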); settings: Jurkat NFAT-bla M1, carbachol, beta-lactamase ratio, 5 h; at 7.69 µM (top of the series) unless noted
Procedure, shortened: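 Jurkat cells carrying an NFAT-driven β-lactamase reporter and co-transfected muscarinic M1 receptor were treated with compound plus carbachol (1 uM final, an EC50 level) for 5 h at 37 °C. CCF4 loading followed for 1 h at RT; 460/530 nm ratio gave %activity.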

[14] = Stat Signaling Pathway (AID 446; active = well fitted curve in either direction with a large enough effect, not every such curve was filed as active); settings: ME-180 SIE beta-lactamase reporter, IL-6 stimulated, 5 h; at 7.69 µM (top of the series) unless noted
Procedure, shortened: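 IL-6/STAT signaling read in ME-180 cells via an SIE beta-lactamase reporter. Stimulus was 40 pM IL-6 (its AC50) for 5 hrs, so both activation and inhibition register.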

[15] = target: Ubiquitin carboxyl-terminal hydrolase 1 (Homo sapiens) (UniProt O94782); experiment: Inhibitors of USP1/UAF1: Pilot qHTS (AID 504865); settings: purified USP1/UAF1, Ub-rhodamine cleavage fluorescence; series mostly up to 54.9 µM;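 also: rhodamine fluorescence freed from ubiquitin-rhodamine substrate followed over time; top concentration of the series differs between compounds; % is scaled to controls: 0 for no effect and ±100 for the full control effect; nearly all actives have a fitted effect of over 35% in size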
Ubiquitin carboxyl-terminal hydrolase 1 (Homo sapiens), sequence (O94782 whole entry, looked up): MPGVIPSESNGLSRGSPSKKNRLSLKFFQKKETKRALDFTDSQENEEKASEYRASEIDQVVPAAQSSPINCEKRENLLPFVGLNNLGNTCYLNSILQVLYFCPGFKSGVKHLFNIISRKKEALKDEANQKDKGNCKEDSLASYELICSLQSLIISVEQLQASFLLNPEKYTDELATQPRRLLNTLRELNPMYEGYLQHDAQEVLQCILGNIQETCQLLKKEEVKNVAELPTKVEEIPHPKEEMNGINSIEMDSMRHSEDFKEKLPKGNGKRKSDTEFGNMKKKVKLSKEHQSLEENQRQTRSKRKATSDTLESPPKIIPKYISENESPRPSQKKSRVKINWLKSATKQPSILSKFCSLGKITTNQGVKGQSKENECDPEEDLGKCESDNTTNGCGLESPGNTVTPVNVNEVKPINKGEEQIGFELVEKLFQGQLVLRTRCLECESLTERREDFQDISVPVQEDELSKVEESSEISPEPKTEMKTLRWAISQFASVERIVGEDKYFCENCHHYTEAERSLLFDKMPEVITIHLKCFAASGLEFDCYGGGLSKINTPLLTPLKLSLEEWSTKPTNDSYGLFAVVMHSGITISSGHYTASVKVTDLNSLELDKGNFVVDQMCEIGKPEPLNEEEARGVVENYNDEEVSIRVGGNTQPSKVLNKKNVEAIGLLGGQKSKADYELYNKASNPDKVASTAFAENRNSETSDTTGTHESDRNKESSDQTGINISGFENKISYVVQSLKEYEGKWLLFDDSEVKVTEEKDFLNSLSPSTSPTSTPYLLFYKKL
Procedure, shortened: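 1nM USP1/UAF1 + cpd, 15 min RT; start w/ Ub-Rho 150nM final; kinetic FL 480/540 nm, 6 reads q60 s. Buffer 50mM HEPES pH 7.8, 0.5mM EDTA, 1mM TCEP, 0.01% Tween-20, 0.1 mg/ml BSA.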

[16] = target: 3',5'-cyclic-AMP phosphodiesterase 4B (Homo sapiens) (UniProt Q07343); experiment: qHTS Assay for Inhibitors of PDE-IV (AID 607; active = well fitted activation curve with a large enough effect in the main read-out, with a control signal flat, not every such curve was filed as active; also: % of control where 0% means no effect); settings: HEK293 ACTOne CNG channel cells, membrane potential fluorescence; series mostly up to 22.9 µM
3',5'-cyclic-AMP phosphodiesterase 4B (Homo sapiens), sequence (Q07343 whole entry, looked up): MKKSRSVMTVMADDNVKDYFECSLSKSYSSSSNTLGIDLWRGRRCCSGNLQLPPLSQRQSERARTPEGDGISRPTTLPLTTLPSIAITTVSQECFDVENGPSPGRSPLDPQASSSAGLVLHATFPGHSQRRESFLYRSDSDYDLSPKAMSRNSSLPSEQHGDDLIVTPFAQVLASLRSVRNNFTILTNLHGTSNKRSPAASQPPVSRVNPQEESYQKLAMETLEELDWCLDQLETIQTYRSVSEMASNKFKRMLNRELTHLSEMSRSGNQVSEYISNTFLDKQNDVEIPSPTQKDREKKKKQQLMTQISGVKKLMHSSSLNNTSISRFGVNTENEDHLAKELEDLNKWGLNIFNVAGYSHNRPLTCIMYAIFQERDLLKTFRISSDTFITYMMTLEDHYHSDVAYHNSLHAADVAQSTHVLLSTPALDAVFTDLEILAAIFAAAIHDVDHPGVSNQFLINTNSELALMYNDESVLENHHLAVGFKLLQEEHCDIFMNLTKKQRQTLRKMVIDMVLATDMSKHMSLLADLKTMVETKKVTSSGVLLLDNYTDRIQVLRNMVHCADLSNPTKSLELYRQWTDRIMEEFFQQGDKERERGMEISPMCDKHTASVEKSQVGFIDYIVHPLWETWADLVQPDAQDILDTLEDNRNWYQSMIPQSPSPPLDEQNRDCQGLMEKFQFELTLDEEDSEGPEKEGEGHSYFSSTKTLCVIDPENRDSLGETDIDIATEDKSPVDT
Procedure, shortened: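 Live HEK293 cells with a modified cyclic nucleotide-gated (CNG) channel report intracellular cAMP via membrane-potential dye fluorescence (ex 535/em 590 nm). Endogenous PDE-IV was targeted. Compounds were tested at up to 22.9 uM final; RO 20-1724 100 uM served as control.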

[17] = qHTS Assay for Identification of Small Molecule Agonists for Hypoxia Response Element Signaling Pathway (AID 914; active = well fitted activation curve with a large enough effect in the signal ratio, with a control signal flat, not every such curve was filed as active; the % refers to the signal ratio; also: potency is read from the fitted curve at half-maximal effect); settings: ME-180 (cervical carcinoma) HRE-bla reporter, beta-lactamase ratio, CoCl2, 17 h; activation: active compounds read high
Procedure, shortened: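 Read-out: CCF4 FRET ratio of 460nm to 530nm emission (excitation 405nm) after 2.5 hours at room temperature, taken from HRE-bla ME-180 cells that had been exposed to compound and EC50 CoCl2 for 17 hours.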

[18] = target: Cytochrome P450 3A4 (Homo sapiens) (UniProt P08684); experiment: qHTS Assay for Inhibitors and Substrates of Cytochrome P450 3A4 (AID 884); settings: recombinant CYP3A4, Luciferin-PPXE luminescence; series mostly up to 57.1 µM; also: potency is read from the fitted curve at half-maximal effect; nearly all actives have a fitted effect of over 50% in size
Procedure, shortened: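 20 nM human CYP3A4 with 25 uM Luciferin-PPXE (at KM) in 200 mM KPO4, preincubated 10 min with compound; NADPH regeneration started a 60 min RT reaction. Luciferin detected by luminescence, normalized to 57 uM ketoconazole as full inhibition.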

Cc1noc(C)c1-c1ccc2ncnc(NCc3cccs3)c2c1
inactive: Potency [1] > 11.4 µM | activity change, negative = inhibition [2] 20.1% | Potency [4] > 46 µM | Potency [5] > 46 µM | Potency [6] | Potency [7] | outcome [12]
active: Potency [3] 0.398 µM | Potency [8] 1.26 µM | Potency [9] 0.501 µM | Potency [10] 0.447 µM | Potency [11] 0.158 µM

COc1ncc2nc(-c3cccs3)c(=O)n(Cc3cccs3)c2n1
inactive: Potency [1] > 11.4 µM | activity change, negative = inhibition [2] 5.34% | activity change, negative = inhibition [13] 5.36% | activity, negative = inhibition [14] -1.88% | Potency [4] > 9.22 µM | Potency [5] > 46 µM | Potency [6] | Potency [9] | Potency [10] | Potency [11] | Potency [15] | outcome [12]

CCNc1ncc2nc(-c3ccc(F)cc3)c(=O)n(-c3ccc(OC)cc3)c2n1
active: Potency [3] 6.31 µM
inactive: Potency [1] > 11.4 µM | activity change, negative = inhibition [2] -1.24% | activity, negative = inhibition [14] 20.4% | Potency [4] > 9.22 µM | Potency [5] > 46 µM | Potency [6] | Potency [7] | Potency [9] | Potency [10] | Potency [11] | Potency [15] | outcome [12]

COc1ccc(Oc2ncc3ncc(=O)n(C4CC4)c3n2)cc1
active: Potency [3] 5.01 µM
inactive: Potency [1] > 11.4 µM | activity change, negative = inhibition [2] -1.59% | activity, negative = inhibition [14] -19.9% | Potency [4] > 9.22 µM | Potency [5] > 46 µM | Potency [6] | Potency [16] | Potency [7] | Potency [9] | Potency [10] | Potency [11] | Potency [15] | outcome [12]

COc1cccc(Cn2c(=O)c(-c3cccs3)nc3cnc(OCc4ccccc4)nc32)c1
inactive: Potency [1] > 11.4 µM | activity change, negative = inhibition [2] 27.9% | activity change, negative = inhibition [13] 3.84% | Potency [4] > 9.22 µM | Potency [5] > 46 µM | Potency [6] | Potency [16] | Potency [7] | Potency [9] | Potency [10] | Potency [11] | outcome [12]
active: Potency [3] 1.58 µM

O=c1c(-c2ccc(Cl)cc2)nc2cnc(Nc3ccccc3)nc2n1C[C@H]1CCCO1
inactive: Potency [1] > 11.4 µM | activity change, negative = inhibition [2] -8.65% | activity change, negative = inhibition [13] -7.53% | Potency [4] > 9.22 µM | Potency [5] > 46 µM | Potency [6] | Potency [9] | Potency [10] | Potency [11] | Potency [15] | outcome [12]
active: Potency [3] 12.6 µM | Potency [17] 0.126 µM

COc1ccc(CNc2nc(-c3c(C)noc3C)nc3ccccc23)c(OC)c1
inactive: Potency [1] > 2.29 µM | activity change, negative = inhibition [2] 5.92% | Potency [4] > 46 µM | Potency [5] > 46 µM | Potency [6] | Potency [7] | Potency [9] | Potency [10] | Potency [11] | outcome [12]
active: Potency [3] 0.794 µM | Potency [18] 2.51 µM | Potency [8] 3.16 µM
